The source of these data is PubChem BioAssay (NCI).

A short description of this experiment: NCI Yeast Anticancer Drug Screen. Data for the mlh1 rad18 strain (AID 175). As to conditions: S. cerevisiae mlh1 rad18 strain growth inhibition, hits give high values. As to the method:
Growth inhibition of yeast strains with defined genetic alterations is measured as a screen for potential anti-cancer activity. Selected strains with alterations in DNA damage repair or cell cycle control were exposed to compounds and growth inhibition was measured relative to vehicle treated controls. The strain used in this assay is mlh1 rad18

Where [1] appears, read: at 5.0 µM (retest, dose inferred, filed as 0.5).
Setting [2] is: at 50.0 µM (retest, dose inferred, filed as 5.0).

The panel holds about 79,000 compounds, 15% with a hit somewhere; the sample as a whole holds those more often. Values without a mark were called inactive. The source made the active and inactive calls. Cut-off read from the data, not from the text of the source: active = growth inhibition above about 70%; inactive = the rest.

Regarding `O=C1SCCN1/N=C/c1ccc([N+](=O)[O-])o1`, the growth inhibition is, setting by setting: under setting [1], 51%; under setting [2], 94% (active); (at 50.0 µM) 92% (active).

As to `O=[N+]([O-])c1cc(CN(CCO)CCO)c(O)c2ncccc12`, the growth inhibition runs as follows: under setting [1], 96% (active); under setting [2], 99% (active); (at 50.0 µM) 97.2% (active).

As for `CN(C)CC1Cc2ccsc2C1=O` (configuration not stated), the growth inhibition was 0% under setting [1], 93% (active) under setting [2] and 99.2% (active) (at 50.0 µM).

Regarding `N#CSc1cc(SC#N)c2ccccc2c1N`, the growth inhibition under setting [1] is 8%, the growth inhibition under setting [2] is -2% and the growth inhibition (at 50.0 µM) was 63.5%.

In the case of `COCCN1C(=O)C2c3[nH]c4ccccc4c3C3CCC(C(C)(C)C)CC3C2C1=O` (configuration not stated), the growth inhibition is 4% under setting [1], 98% (active) under setting [2] and 94.5% (active) (at 50.0 µM).

`CC(=Nc1ccc(N(C)C)cc1)c1ccccc1`: the growth inhibition reads like this: under setting [1], -15%; under setting [2], 78% (active); (at 50.0 µM) 71% (active).

In the case of `CCOC(=O)N1CCN(CCCOc2ccc(Cl)cc2Cc2ccccc2)CC1`, the growth inhibition reads like this: under setting [1], 24%; under setting [2], 100% (active); (at 50.0 µM) 99.7% (active).

In the case of `C=CCOc1ccc2c(c1)CC=C1[C@@H]2CC[C@]2(C)C(=N\O)/C(=N/O)C[C@@H]12`, the growth inhibition was 45% under setting [1], 99% (active) under setting [2] and 99% (active) (at 50.0 µM).

As to `O=[N+]([O-])c1cc2cccnc2c2ncccc12`, the growth inhibition runs as follows: under setting [1], 4%; under setting [2], 22%; (at 50.0 µM) 76.2% (active).

As for `Nc1c(F)cccc1F`, the growth inhibition is, setting by setting: under setting [1], 0%; under setting [2], 3%; (at 50.0 µM) -8.3%.

For the molecule `CCCCc1c2c(nc3c1CCc1cc4cc5c(nc4nc1-3)-c1nc3c(c(CCCC)c1CC5)CCC/C3=N/OC)/C(=N\OC)CCC2`, the growth inhibition is, setting by setting: under setting [1], -11%; under setting [2], 93% (active); (at 50.0 µM) 95.7% (active).

`O=C(Nc1ccccc1)c1ccc(Cl)cc1Cl`: the growth inhibition is, setting by setting: under setting [1], -6%; under setting [2], -8%; (at 50.0 µM) 8.05%.

In the case of `OC1(CCc2ccccc2)COC(C(F)(F)F)(C(F)(F)F)C1` (configuration not stated), the growth inhibition under setting [1] was 26%, the growth inhibition under setting [2] was 30% and the growth inhibition (at 50.0 µM) was 74.8% (active).

Take `O=C(/C=C/C(=O)OCCCl)OCCCl`: the growth inhibition runs as follows: under setting [1], 4%; under setting [2], 95% (active); (at 50.0 µM) 95.2% (active).
